Molecules are shown by their SMILES. Values joined by “and” are separate entries in the source; they are usually repeats but may differ in a detail not shown here. Identical values can stand only once. Records with an inconclusive call do not appear. Where a structure was tested more than once in an assay, its records may differ in their call. Active and inactive are the calls of the source. Calls follow the shape of the dose curve; as a rule, active = well fitted curve in the direction sought with a large enough effect in the repeat runs; inconclusive = weak or mixed curves; inactive = no such curve, though single readings can be large; an effect the other way counts as inactive or inconclusive.

These results are taken from PubChem BioAssay (Tox21).

A short description of assay [1]: A CellTox Green Cytotoxicity Assay to monitor cytotoxicity in HEK293 cells - 40 hour (AID 1224871). Also: nearly all actives have a fitted effect of over 45% in size. Also: potency is read from the fitted curve at half-maximal effect. The procedure, abridged: (§1)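 Nonlytic real-time cytotoxicity: HEK293 + CellTox Green reagent plated, 5 h preincubation, pintool compound addition (23 nL in DMSO), 37 C for 40 h, fluorescence measured at successive time points.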
The nature of assay [2]: qHTS RealTime-Glo MT Cell Viability Assay in HEK293 cells - 16 hour (AID 1224872). Also: nearly all actives have a fitted effect of over 50% in size. Also: potency is read from the fitted curve at half-maximal effect. The procedure, abridged:
(§2)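 HEK293 cells seeded with NanoLuc/prosubstrate reagent, rested 5 h at 37 C, then dosed and kept at 37 C up to 40 h. Nonlytic real-time luminescence from viable cells read at 0, 8, 16, 24, 32 and 40 h.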

Assay [3] can be described thus: qHTS RealTime-Glo MT Cell Viability Assay in HepG2 cells - 8 hour (AID 1224873). Also: nearly all actives have a fitted effect of over 55% in size. The procedure, abridged:
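Real-time viability: cells seeded at 600 per well together with NanoLuc and cell-permeant prosubstrate, compounds added after 5 h incubation. Luminescence tracked at 0, 8, 16, 24, 32 and 40 h of exposure.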
(Quantitative high-throughput screening tests each substance at several concentrations.)

Assay [4] is described as follows: qHTS RealTime-Glo MT Cell Viability Assay in HEK293 cells - 40 hour (AID 1224874). Also: nearly all actives have a fitted effect of over 50% in size. Also: potency is read from the fitted curve at half-maximal effect. The settings on record: RealTime-Glo luminescence; max response: stronger effect = lower value. In a few lines: (§3)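 Cells were seeded together with NanoLuc luciferase and a prosubstrate that viable cells reduce to a luciferase substrate. After a 5 h incubation at 37 C/5% CO2, compounds were added and luminescence was measured repeatedly during 40 h of treatment.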

Assay [5] is described as follows: A CellTox Green Cytotoxicity Assay to monitor cytotoxicity in HepG2 cells - 16 hour (AID 1224876). Also: nearly all actives have a fitted effect of over 45% in size. Also: potency is read from the fitted curve at half-maximal effect. The procedure, abridged:
(§4)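 Read-out is fluorescence of a cyanine dye excluded from live cells that stains DNA of dead HepG2 cells, with signal proportional to cytotoxicity. Plates were read at 0, 8, 16, 24, 32 and 40 h after compound addition.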

The nature of assay [6]: qHTS RealTime-Glo MT Cell Viability Assay in HepG2 cells - 32 hour (AID 1224877). Also: nearly all actives have a fitted effect of over 55% in size. The procedure, abridged:
(§5)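 HepG2 cells (600/well) were dispensed with RealTime-Glo reagents, incubated 5 h at 37 °C, then treated with compounds in DMSO for up to 40 h. Nonlytic NanoLuc luminescence reflecting viable cells was read at each stated time point.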

Assay [7] in a line: A CellTox Green Cytotoxicity Assay to monitor cytotoxicity in HepG2 cells - 24 hour (AID 1224878). Also: nearly all actives have a fitted effect of over 45% in size. Also: potency is read from the fitted curve at half-maximal effect. In a few lines: as §4
Assay [8] in a line: A CellTox Green Cytotoxicity Assay to monitor cytotoxicity in HepG2 cells - 40 hour (AID 1224879). Also: nearly all actives have a fitted effect of over 40% in size. Also: potency is read from the fitted curve at half-maximal effect. In a few lines: as §4
Assay [9] can be described thus: qHTS RealTime-Glo MT Cell Viability Assay in HEK293 cells - 0 hour (AID 1224880). Also: top concentration of the series differs between compounds; nearly all actives have a fitted effect of over 45% in size. The procedure, abridged: as §3
Assay [10] can be described thus: A CellTox Green Cytotoxicity Assay to monitor cytotoxicity in HepG2 cells - 0 hour (AID 1224882). Also: nearly all actives have a fitted effect of over 35% in size. Also: potency is read from the fitted curve at half-maximal effect. The procedure, abridged:
as §4

Assay [11] is described as follows: A CellTox Green Cytotoxicity Assay to monitor cytotoxicity in HepG2 cells - 32 hour (AID 1224883). Also: nearly all actives have a fitted effect of over 50% in size. Also: potency is read from the fitted curve at half-maximal effect. The procedure, abridged: as §4
A short description of assay [12]: A CellTox Green Cytotoxicity Assay to monitor cytotoxicity in HEK293 cells - 8 hour (AID 1224884). Also: nearly all actives have a fitted effect of over 35% in size. Also: potency is read from the fitted curve at half-maximal effect. The procedure, abridged:
as §1

Assay [13] is described as follows: qHTS RealTime-Glo MT Cell Viability Assay in HepG2 cells - 16 hour (AID 1224885). Also: nearly all actives have a fitted effect of over 50% in size. Also: potency is read from the fitted curve at half-maximal effect. The procedure, abridged: as §5
Assay [14] can be described thus: qHTS RealTime-Glo MT Cell Viability Assay in HEK293 cells - 24 hour (AID 1224886). Also: nearly all actives have a fitted effect of over 50% in size. Also: potency is read from the fitted curve at half-maximal effect. The procedure, abridged: as §2
Assay [15] can be described thus: qHTS RealTime-Glo MT Cell Viability Assay in HepG2 cells - 0 hour (AID 1224889). Also: nearly all actives have a fitted effect of over 50% in size. Also: potency is read from the fitted curve at half-maximal effect. In a few lines: as §5
A short description of assay [16]: A CellTox Green Cytotoxicity Assay to monitor cytotoxicity in HepG2 cells - 8 hour (AID 1224890). Also: nearly all actives have a fitted effect of over 45% in size. Also: potency is read from the fitted curve at half-maximal effect. The procedure, abridged:
as §4

Assay [17] can be described thus: A CellTox Green Cytotoxicity Assay to monitor cytotoxicity in HEK293 cells - 24 hour (AID 1224875). In a few lines:
as §1

Assay [18] is described as follows: A CellTox Green Cytotoxicity Assay to monitor cytotoxicity in HEK293 cells - 16 hour (AID 1224888). Also: nearly all actives have a fitted effect of over 35% in size. The procedure, abridged: as §1
Assay [19] can be described thus: qHTS RealTime-Glo MT Cell Viability Assay in HEK293 cells - 8 hour (AID 1224887). Also: nearly all actives have a fitted effect of over 50% in size. Also: potency is read from the fitted curve at half-maximal effect. In a few lines:
as §3

Assay [20] is described as follows: A CellTox Green Cytotoxicity Assay to monitor cytotoxicity in HEK293 cells - 32 hour (AID 1224881). Also: nearly all actives have a fitted effect of over 40% in size. Also: potency is read from the fitted curve at half-maximal effect. In a few lines:
as §1
% is scaled to controls: 0 for no effect and ±100 for the full control effect.

On to `C=CC(=O)NC(C)(C)CS(=O)(=O)O`, for which the Potency result in [1] was “inactive and 43.6 µM (active)”; in assay [5], “inactive and 24.5 µM (active)”; in [7] it was “inactive and 24.5 µM (active)”; in assay [8], “inactive and 43.6 µM (active)”; in assay [10], “inactive and 27.5 µM (active)”; in assay [11], “inactive and 24.5 µM (active)”. The Potency result is “inactive and 43.6 µM (active)” in [12]; “inactive and 38.9 µM (active)” in assay [16]. The Potency entry in assay [2], in assay [9], in assay [13], in assay [14] and in [15] was “inactive” throughout. The compound was classed as inactive in [3] and in assay [6]. The max response in assay [4] is -2.52% (inactive) and 4.35% (inactive) and 4.55% (inactive).

As for `CCCCOC(=O)CCCCCCCCC(=O)OCCCC`, the Potency result in assay [1], in [2], in [17], in [5], in assay [7] and in assay [8] was “inactive” each time. Further, the Potency result in assay [9], in assay [10], in [11], in assay [12], in assay [13] and in [14] was “inactive” each time. The Potency entry in assay [18], in [15] and in [16] was “inactive” throughout. The compound was called inactive in assay [3] and in assay [6]. For the same compound, in [4], the max response is 14.7% (inactive) and 5.35% (inactive).

With `CO[C@H]1C=CO[C@@]2(C)Oc3c(C)c(O)c4c(O)c(c(/C=N/N5CCN(C)CC5)c(O)c4c3C2=O)NC(=O)/C(C)=C\C=C[C@H](C)[C@H](O)[C@@H](C)[C@@H](O)[C@@H](C)[C@H](OC(C)=O)[C@@H]1C`, the Potency entry in assay [1], in [17], in assay [5], in assay [7], in [8] and in assay [9] was “inactive” each time. The Potency result in [10], in assay [11], in [12], in assay [18], in assay [15] and in assay [16] was “inactive” throughout. The Potency was 6.96 µM (active) and 2.21 µM (active) and 21.3 µM (active) in assay [2]; 22 µM (active) and 15.7 µM (active) in assay [4]; 12.4 µM (active) in [13]; 12.4 µM (active) and 4.42 µM (active) and 21.3 µM (active) in [14]; 2.77 µM (active) and 988 nM (active) and 10.7 µM (active) in assay [19]. Also, the outcome in assay [6] was inactive.

For the compound `C[C@]12CC[C@@H]3c4ccc(O)cc4C[C@@H](CCCCCCCCCS(=O)CCCC(F)(F)C(F)(F)F)[C@H]3[C@@H]1CC[C@@H]2O` (stereo partly specified), the Potency result in assay [1], in assay [17], in assay [5], in assay [7], in [8] and in assay [9] was “inactive” in each case. Further, the Potency entry in assay [20], in assay [10], in assay [11], in [12], in [13] and in assay [18] was “inactive” each time. Also, the Potency result in assay [15] and in [16] was “inactive” throughout. The Potency in [2], in assay [4], in assay [14] and in assay [19] was 43.6 µM (active) throughout. Also, in assay [6], the compound was called inactive.

As to `CC(=O)CCC(C)C`, the Potency entry in [1] was “inactive and 24.5 µM (active)”; in assay [5], “inactive and 38.9 µM (active)”; in [7] it was “inactive and 38.9 µM (active)”; in assay [8] it was “inactive and 27.5 µM (active)”; in assay [20] it was “inactive and 34.7 µM (active)”; in assay [10], “inactive and 38.9 µM (active)”. Moreover, the Potency entry in [11] was “inactive and 38.9 µM (active)”; in [12], “inactive and 38.9 µM (active)”; in [16], “inactive and 43.6 µM (active)”. For the same compound, the Potency entry in [2], in assay [9], in assay [13], in [14], in [19] and in [15] was “inactive” in each case. The outcome in assay [3] and in [6] was inactive. Moreover, the max response in assay [4] was -1.02% (inactive) and 1.57% (inactive).

Consider `C[C@]12C=CC(=O)C=C1CC[C@@H]1[C@@H]2C(=O)C[C@@]2(C)[C@H]1CC[C@]2(O)C(=O)CO`, for which the Potency entry in [1], in assay [2], in [17], in assay [5], in assay [7] and in assay [8] was “inactive” each time. Moreover, the Potency result in assay [9], in assay [10], in [11], in assay [12], in assay [13] and in [14] was “inactive” throughout. Moreover, the Potency result in [18] and in assay [16] was “inactive” each time. In addition, the compound was classed as inactive in assay [3] and in assay [6]. For the same compound, the max response in assay [4] was -10.3% (inactive) and 0.237% (inactive) and 8.61% (inactive). Moreover, the Potency in assay [15] was 22 µM (active) and 17.4 µM (active).

As for `CCCCOCCOCCOC(C)=O`, the Potency entry in assay [1], in assay [2], in assay [17], in assay [5], in assay [7] and in assay [8] was “inactive” in each case. The Potency entry in assay [9], in assay [10], in assay [11], in assay [12], in assay [13] and in assay [14] was “inactive” in each case. For the same compound, the Potency entry in assay [18], in assay [15] and in assay [16] was “inactive” in each case. In addition, the call in [3] and in [6] was inactive. For the same compound, the max response in [4] was 7.04% (inactive) and 1.04% (inactive).

Take `CN/C(=C\[N+](=O)[O-])NCCSCc1ccc(CN(C)C)o1`: the Potency result in assay [1], in assay [2], in assay [17], in assay [5], in assay [7] and in [8] was “inactive” throughout. Further, the Potency entry in [9], in assay [10], in [11], in assay [12], in assay [13] and in assay [14] was “inactive” in each case. The Potency result in assay [19], in assay [18], in assay [15] and in [16] was “inactive” throughout. Besides, the call in assay [3] and in [6] was inactive. Also, the max response in assay [4] was 4.86% (inactive) and 0.756% (inactive).

For `NC(=O)N/N=C/c1ccc([N+](=O)[O-])o1`, the Potency entry in [1], in assay [2], in assay [17], in [5], in assay [7] and in assay [8] was “inactive” each time. In addition, the Potency result in assay [9], in assay [10], in [11], in assay [12], in assay [13] and in assay [14] was “inactive” throughout. Also, the Potency entry in assay [19], in assay [18], in [15] and in [16] was “inactive” each time. Also, the compound was called inactive in assay [3] and in [6]. The max response in [4] is -0.165% (inactive).

For `CCn1cc(C(=O)O)c(=O)c2ccc(C)nc21`, the Potency result in assay [1], in assay [2], in [17], in assay [5], in assay [7] and in [8] was “inactive” each time. Besides, the Potency result in assay [9], in [10], in assay [11], in assay [12], in assay [13] and in assay [14] was “inactive” throughout. Moreover, the Potency entry in assay [18], in assay [15] and in assay [16] was “inactive” in each case. Further, the result in [3] and in [6] was inactive. The max response in assay [4] was 3.61% (inactive) and -3.49% (inactive) and 2.76% (inactive).
